This note sets out measurements from ChEMBL document CHEMBL1961873, “Compounds: GSK PKIS; Assays: Nanosyn kinase panel” (2012).

The target of assay [1] is T1, Serine/threonine-protein kinase D2 (Homo sapiens) (UniProt Q9BZL6).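 Further: mean value of PRKD2 inhibition, from the GSK PKIS screening panel.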
T1 sequence (whole entry): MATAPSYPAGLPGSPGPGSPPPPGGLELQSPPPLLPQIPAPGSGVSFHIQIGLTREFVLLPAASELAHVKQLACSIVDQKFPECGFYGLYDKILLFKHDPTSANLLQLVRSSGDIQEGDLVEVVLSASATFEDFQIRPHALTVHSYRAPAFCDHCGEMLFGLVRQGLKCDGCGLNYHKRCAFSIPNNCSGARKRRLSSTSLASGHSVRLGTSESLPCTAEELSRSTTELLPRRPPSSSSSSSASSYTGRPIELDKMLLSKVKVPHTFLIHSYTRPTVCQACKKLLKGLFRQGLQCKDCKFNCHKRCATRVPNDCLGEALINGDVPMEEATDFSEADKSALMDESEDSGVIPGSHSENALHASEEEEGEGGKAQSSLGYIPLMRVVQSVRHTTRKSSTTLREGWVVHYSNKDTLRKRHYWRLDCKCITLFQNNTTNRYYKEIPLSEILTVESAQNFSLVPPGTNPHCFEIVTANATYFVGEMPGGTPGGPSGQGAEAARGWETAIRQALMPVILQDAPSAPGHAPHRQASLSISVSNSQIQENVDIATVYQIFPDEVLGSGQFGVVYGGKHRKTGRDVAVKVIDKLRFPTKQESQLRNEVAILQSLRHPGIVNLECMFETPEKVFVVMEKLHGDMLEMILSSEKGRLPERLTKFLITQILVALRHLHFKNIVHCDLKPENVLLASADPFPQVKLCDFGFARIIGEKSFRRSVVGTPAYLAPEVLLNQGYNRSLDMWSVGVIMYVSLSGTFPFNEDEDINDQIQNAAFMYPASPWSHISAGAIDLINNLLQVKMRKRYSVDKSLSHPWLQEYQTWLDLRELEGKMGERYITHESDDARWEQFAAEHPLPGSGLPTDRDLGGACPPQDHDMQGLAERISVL
The settings on record: at 1 µM.

The target of assay [2] is T2, Serine/threonine-protein kinase D3 (Homo sapiens) (UniProt O94806).
T2 sequence (whole entry): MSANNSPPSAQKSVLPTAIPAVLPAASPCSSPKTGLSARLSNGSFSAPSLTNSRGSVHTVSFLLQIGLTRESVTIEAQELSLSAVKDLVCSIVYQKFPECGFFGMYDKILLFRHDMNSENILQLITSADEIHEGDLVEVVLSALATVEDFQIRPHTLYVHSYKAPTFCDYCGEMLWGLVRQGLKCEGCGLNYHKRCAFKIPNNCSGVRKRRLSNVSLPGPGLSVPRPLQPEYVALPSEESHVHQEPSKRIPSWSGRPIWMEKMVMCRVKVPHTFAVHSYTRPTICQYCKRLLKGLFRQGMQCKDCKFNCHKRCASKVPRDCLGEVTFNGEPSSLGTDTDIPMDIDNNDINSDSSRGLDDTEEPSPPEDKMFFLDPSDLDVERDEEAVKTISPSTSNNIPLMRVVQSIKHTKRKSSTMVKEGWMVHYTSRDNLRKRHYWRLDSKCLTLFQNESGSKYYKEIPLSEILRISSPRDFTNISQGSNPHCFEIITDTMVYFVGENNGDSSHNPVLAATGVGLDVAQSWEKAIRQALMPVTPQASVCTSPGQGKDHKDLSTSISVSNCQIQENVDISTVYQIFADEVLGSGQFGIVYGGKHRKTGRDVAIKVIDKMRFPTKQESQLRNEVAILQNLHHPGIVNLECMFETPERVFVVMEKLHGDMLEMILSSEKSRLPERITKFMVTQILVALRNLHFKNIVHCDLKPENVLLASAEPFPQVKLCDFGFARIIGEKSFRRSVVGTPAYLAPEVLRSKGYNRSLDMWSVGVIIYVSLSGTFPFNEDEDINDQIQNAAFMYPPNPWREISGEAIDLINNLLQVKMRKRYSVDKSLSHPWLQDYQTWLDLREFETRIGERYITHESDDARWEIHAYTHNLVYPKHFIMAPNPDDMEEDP
The note with it: at 0.1 µM.

Assay [3] has as its target T2, Serine/threonine-protein kinase D3 (Homo sapiens). The settings on record: at 1 µM.
Assay [4] addresses T3, cGMP-dependent protein kinase 1 (Homo sapiens) (UniProt Q13976).
T3 sequence (whole entry): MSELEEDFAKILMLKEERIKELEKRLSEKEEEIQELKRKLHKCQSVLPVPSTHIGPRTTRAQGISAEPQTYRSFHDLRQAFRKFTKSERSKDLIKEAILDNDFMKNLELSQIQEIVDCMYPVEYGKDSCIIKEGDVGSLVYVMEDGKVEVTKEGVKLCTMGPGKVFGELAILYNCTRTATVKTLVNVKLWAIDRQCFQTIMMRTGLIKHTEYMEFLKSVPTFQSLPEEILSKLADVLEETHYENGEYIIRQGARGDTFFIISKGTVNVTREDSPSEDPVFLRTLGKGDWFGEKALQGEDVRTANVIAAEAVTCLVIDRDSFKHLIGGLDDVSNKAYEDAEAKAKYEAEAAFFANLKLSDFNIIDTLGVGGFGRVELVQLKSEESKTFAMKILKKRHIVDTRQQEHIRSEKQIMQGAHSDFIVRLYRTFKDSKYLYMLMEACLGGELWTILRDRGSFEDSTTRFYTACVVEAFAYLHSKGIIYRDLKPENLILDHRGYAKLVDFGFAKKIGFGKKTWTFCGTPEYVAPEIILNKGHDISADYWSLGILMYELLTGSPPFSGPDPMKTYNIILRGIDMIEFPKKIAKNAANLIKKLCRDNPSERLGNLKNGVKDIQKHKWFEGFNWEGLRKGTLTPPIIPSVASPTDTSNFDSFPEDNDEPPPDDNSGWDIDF
The settings on record: at 0.1 µM.

In assay [5] the target is T3, cGMP-dependent protein kinase 1 (Homo sapiens). The settings on record: at 1 µM.
The target in assay [6] is T4, cGMP-dependent protein kinase 2 (Homo sapiens) (UniProt Q13237).
T4 sequence (whole entry): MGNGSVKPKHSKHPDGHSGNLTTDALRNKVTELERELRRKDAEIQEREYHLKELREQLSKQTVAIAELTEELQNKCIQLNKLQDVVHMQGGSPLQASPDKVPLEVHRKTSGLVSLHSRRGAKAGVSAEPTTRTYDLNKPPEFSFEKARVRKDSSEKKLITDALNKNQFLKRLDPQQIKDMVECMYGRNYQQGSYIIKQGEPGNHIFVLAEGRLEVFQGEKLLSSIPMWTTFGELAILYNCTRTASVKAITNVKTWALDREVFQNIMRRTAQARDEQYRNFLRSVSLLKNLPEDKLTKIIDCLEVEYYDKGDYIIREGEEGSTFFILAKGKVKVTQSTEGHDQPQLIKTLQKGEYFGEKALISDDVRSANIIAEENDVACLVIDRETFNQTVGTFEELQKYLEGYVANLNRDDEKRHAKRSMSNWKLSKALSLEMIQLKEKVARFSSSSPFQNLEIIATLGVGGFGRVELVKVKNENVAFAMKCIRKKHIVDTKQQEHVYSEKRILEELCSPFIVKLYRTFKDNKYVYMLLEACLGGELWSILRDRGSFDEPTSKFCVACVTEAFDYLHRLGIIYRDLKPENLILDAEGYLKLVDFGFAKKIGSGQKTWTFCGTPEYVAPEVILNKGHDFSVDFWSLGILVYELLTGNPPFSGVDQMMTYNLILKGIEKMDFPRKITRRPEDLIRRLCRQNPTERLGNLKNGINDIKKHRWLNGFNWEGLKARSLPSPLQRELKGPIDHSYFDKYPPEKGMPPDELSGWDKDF
The settings on record: at 0.1 µM.

Assay [7] addresses T4, cGMP-dependent protein kinase 2 (Homo sapiens). The note with it: at 1 µM.
The target in assay [8] is T5, cAMP-dependent protein kinase catalytic subunit PRKX (Homo sapiens) (UniProt P51817).
T5 sequence (whole entry): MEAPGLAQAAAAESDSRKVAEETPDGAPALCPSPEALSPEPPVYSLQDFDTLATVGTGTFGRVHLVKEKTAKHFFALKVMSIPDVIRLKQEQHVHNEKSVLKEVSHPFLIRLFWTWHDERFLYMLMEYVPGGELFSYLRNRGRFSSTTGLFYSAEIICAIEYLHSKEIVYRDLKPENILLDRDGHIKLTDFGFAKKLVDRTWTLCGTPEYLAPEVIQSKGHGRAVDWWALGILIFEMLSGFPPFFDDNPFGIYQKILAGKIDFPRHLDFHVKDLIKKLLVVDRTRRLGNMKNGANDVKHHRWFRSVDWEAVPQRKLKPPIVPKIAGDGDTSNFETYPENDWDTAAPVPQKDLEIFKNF
The settings on record: at 0.1 µM.

Assay [9] deals with T5, cAMP-dependent protein kinase catalytic subunit PRKX (Homo sapiens). The note with it: at 1 µM.
The target of assay [10] is Rho-associated protein kinase 1 (Homo sapiens) (UniProt Q13464). The settings on record: at 0.1 µM.
The target is the same in assay [11]. The note with it: at 1 µM.
Assay [12] addresses Rho-associated protein kinase 2 (Homo sapiens) (UniProt O75116). The settings on record: at 0.1 µM.
Assay [13] has the same target. The settings on record: at 1 µM.
The target of assay [14] is Ribosomal protein S6 kinase alpha-1 (Homo sapiens) (UniProt Q15418). The note with it: at 0.1 µM.
For assay [15] the target is unchanged. The note with it: at 1 µM.
The target in assay [16] is Ribosomal protein S6 kinase alpha-3 (Homo sapiens) (UniProt P51812). The settings on record: at 0.1 µM.
Assay [17] shares this target. The note with it: at 1 µM.
Assay [18] concerns the target Ribosomal protein S6 kinase alpha-2 (Homo sapiens) (UniProt Q15349). The note with it: at 0.1 µM.
Assay [19] has the same target. The note with it: at 1 µM.
The target of assay [20] is Ribosomal protein S6 kinase alpha-6 (Homo sapiens) (UniProt Q9UK32). The note with it: at 0.1 µM.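 Further: reported value is the mean inhibition of RSK4, from the GSK PKIS kinase inhibitor screen.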
Ribosomal protein S6 kinase alpha-6 (Homo sapiens), sequence (Q9UK32 whole entry): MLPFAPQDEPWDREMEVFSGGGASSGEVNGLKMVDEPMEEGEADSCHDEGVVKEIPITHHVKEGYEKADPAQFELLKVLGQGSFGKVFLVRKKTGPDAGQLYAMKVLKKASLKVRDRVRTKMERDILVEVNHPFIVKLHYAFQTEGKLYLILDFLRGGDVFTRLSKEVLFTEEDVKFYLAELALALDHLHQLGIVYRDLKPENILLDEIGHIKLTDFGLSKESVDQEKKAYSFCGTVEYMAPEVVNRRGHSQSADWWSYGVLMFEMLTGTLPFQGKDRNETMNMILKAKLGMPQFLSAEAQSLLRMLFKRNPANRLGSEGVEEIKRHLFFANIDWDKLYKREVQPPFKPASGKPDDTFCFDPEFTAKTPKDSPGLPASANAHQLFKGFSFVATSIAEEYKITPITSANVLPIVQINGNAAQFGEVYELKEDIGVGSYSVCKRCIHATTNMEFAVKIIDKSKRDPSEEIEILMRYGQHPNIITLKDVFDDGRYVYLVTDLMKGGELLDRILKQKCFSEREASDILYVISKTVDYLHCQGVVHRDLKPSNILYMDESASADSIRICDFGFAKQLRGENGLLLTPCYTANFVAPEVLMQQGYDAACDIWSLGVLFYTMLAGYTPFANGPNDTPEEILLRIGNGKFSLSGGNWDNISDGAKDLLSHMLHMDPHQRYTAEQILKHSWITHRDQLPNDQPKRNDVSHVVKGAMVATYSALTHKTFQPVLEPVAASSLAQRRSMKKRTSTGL

Ribosomal protein S6 kinase alpha-2 (Homo sapiens), sequence (Q15349 whole entry): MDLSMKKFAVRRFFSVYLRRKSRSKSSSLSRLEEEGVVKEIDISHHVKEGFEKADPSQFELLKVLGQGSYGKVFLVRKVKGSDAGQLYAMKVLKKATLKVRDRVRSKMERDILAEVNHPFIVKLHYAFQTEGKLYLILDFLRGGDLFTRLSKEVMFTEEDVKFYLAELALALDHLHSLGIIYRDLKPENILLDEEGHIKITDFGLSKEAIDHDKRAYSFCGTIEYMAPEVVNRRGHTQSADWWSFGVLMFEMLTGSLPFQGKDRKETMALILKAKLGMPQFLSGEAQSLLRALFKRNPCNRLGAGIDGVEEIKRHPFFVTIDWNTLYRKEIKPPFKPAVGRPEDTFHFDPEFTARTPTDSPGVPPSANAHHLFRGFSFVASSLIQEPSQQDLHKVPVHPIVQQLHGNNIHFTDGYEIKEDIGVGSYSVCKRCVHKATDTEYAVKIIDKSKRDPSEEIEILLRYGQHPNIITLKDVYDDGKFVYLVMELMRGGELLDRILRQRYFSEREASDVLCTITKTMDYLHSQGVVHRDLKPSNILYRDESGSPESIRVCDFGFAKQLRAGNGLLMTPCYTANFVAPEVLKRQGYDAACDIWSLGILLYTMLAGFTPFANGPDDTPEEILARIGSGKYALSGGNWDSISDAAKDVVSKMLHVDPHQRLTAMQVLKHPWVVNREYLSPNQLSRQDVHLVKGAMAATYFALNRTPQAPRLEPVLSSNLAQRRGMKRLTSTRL
Rho-associated protein kinase 1 (Homo sapiens), sequence (Q13464 2-1354 limits assumed): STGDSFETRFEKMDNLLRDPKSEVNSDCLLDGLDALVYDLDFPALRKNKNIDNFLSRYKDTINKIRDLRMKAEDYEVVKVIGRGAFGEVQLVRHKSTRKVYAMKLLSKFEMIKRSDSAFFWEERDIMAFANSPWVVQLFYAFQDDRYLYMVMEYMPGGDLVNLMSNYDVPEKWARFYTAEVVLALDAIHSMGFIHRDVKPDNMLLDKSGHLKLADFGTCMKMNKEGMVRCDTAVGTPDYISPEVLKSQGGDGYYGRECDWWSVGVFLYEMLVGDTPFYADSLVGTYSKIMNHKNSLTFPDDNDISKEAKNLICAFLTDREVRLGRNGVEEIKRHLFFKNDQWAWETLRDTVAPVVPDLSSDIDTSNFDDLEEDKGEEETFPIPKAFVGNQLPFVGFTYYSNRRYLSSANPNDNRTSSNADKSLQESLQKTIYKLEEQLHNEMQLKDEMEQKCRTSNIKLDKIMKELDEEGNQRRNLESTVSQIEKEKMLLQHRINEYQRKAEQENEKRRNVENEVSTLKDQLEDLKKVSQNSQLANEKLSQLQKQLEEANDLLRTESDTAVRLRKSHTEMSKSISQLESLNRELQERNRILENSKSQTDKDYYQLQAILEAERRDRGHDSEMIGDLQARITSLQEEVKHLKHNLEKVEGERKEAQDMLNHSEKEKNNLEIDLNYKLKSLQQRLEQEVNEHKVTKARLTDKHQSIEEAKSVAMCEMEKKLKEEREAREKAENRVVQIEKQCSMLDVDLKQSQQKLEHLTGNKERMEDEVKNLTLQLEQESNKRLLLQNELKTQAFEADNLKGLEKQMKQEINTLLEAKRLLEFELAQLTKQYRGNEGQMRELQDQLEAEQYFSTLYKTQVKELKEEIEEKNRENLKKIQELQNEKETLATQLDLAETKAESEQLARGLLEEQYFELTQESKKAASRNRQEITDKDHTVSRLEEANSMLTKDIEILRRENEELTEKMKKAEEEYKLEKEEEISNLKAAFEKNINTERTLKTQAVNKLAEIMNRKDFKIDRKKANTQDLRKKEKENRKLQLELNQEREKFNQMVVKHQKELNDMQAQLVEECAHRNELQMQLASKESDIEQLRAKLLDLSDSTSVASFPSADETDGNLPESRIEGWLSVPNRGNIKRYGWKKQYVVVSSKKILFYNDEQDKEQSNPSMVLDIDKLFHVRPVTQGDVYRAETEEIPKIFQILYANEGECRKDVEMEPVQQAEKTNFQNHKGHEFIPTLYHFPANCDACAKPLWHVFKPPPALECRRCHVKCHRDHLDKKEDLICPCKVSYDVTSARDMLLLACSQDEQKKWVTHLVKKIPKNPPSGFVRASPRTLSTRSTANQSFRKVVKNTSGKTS
Rho-associated protein kinase 2 (Homo sapiens), sequence (O75116 whole entry, looked up): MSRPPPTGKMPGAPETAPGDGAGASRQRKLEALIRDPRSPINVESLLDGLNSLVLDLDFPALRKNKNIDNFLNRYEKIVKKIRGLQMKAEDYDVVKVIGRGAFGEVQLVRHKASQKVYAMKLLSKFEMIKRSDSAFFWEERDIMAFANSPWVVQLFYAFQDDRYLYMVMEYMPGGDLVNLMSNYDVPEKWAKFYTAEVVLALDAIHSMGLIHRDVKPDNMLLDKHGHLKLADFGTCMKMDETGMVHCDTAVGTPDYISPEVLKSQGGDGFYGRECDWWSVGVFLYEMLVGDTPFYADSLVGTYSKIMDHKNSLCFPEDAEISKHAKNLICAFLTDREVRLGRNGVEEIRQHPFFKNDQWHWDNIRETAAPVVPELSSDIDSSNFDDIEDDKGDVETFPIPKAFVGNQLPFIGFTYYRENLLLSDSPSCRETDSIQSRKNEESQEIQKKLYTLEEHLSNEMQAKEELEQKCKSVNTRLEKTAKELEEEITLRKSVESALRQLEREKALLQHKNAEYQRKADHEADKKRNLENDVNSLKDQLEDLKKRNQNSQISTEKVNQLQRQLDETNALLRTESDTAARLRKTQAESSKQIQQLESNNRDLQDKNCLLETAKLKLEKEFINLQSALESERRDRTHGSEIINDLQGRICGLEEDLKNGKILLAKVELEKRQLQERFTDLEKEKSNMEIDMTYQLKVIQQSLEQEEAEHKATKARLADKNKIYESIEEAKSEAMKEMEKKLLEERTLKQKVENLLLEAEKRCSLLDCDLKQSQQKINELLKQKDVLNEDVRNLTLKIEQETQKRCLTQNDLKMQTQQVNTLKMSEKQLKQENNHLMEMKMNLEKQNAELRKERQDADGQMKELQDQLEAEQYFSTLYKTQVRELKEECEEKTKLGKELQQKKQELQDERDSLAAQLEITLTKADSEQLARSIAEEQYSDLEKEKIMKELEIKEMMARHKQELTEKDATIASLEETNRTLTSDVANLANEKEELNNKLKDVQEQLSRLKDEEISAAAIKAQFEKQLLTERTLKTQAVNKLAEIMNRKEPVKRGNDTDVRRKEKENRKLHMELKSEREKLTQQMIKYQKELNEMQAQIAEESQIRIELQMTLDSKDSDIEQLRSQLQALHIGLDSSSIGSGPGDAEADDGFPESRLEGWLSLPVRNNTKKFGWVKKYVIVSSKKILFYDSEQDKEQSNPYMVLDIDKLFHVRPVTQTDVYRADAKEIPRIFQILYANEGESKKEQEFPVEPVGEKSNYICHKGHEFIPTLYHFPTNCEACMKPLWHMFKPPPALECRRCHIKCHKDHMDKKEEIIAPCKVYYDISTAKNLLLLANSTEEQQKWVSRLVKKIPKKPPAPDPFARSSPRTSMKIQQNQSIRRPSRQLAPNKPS
Ribosomal protein S6 kinase alpha-1 (Homo sapiens), sequence (Q15418 whole entry): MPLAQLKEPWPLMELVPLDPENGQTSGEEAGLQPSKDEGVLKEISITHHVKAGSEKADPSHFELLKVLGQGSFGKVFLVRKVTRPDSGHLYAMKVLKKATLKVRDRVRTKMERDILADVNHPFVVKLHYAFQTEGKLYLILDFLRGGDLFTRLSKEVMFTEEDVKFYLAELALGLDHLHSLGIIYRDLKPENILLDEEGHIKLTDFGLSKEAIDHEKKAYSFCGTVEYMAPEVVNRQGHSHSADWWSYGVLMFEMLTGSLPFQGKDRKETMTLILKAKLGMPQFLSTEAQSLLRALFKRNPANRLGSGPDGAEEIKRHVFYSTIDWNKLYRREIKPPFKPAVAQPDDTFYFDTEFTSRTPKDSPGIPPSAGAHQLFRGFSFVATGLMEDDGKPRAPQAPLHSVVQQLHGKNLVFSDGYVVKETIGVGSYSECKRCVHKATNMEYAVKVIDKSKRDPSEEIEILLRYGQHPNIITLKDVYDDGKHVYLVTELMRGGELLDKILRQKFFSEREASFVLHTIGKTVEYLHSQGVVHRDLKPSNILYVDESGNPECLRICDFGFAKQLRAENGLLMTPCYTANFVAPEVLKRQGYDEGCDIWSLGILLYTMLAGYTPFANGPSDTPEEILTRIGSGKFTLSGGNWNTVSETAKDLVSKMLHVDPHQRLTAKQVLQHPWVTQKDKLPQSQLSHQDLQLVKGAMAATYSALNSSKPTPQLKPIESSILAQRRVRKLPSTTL

As for `O=C1Nc2ccccc2/C1=C/Nc1ccc2[nH]c(=O)[nH]c2c1`, the inhibition in [1] came out at 14%; in assay [2], 5.54%; in assay [3], 11.7%; in assay [4] it was 1.49%; in [5], 6.34%; in assay [6], 3.41%. The inhibition in assay [7] was 13.8%; in assay [8] it was 2.23%; in assay [9], 8.47%; in assay [10], 0.24%; in [11], 4.42%; in assay [12] it was 3.76%. The inhibition was 13.7% in assay [13]; 3.61% in assay [14]; 20.9% in assay [15]; 2.19% in assay [16]; 14.7% in [17]; 4.19% in assay [18]. Besides, the inhibition in assay [19] is 20.5%; in [20] it was 2.19%.

`OCc1ccc(-c2nc(-c3ccccn3)c(-c3ccc4c(c3)OCO4)[nH]2)cc1`: the inhibition in [1] was determined as 9.51%; in assay [2], 5.74%; in assay [3] it was 8.28%; in assay [4], 1.9%; in assay [5], 2.98%; in assay [6], 2.69%. Besides, the inhibition worked out at 3.26% in assay [7]; 1.55% in [8]; 0.61% in assay [9]; 1.43% in assay [10]; 2.25% in assay [11]; 3.74% in assay [12]. In addition, the inhibition in assay [13] worked out at 1.44%; in [14] it was 1.38%; in [15], 0.67%; in [16], 0.79%; in assay [17], 0.24%; in assay [18], 2.72%. For the same molecule, the values for the inhibition in [19] and in assay [20] were 3.66% and 1.53%, respectively.

Take `Cc1ccc(C(=O)NC2CC2)cc1-c1ccc2[nH]ncc2c1`: the inhibition in assay [1] was 0.22%; in [2], -3.35%; in assay [3], -2.14%; in [4], -1.78%; in assay [5], 1.62%; in assay [6] it was -1.53%. For the same molecule, the inhibition in assay [7] is -0.47%; in [8] it was -1.3%; in [9], -0.54%; in [10], -0.64%; in assay [11], 6.16%; in assay [12], 0.52%. In addition, the inhibition in assay [13] was 16.1%; in [14], 1.16%; in assay [15] it was 1.93%; in assay [16] it was 2.94%; in assay [17], 4.97%; in assay [18], -0.94%. The inhibition in assay [19] is 0.23%; in assay [20], -0.73%.
